Assay results reported in paper PMC4336329 (PLoS ONE, 2015).
Among all 310,000 compounds or so, about 2,200 (0.71%) showed an effect of 50% or more. The effect is printed as a negative number. What follows is part of a selection rich in strong results, with near analogues and random picks from the rest.

These molecules were tested against human ether-à-go-go-related gene (hERG) potassium channel (human, UniProt Q12809) (assay: primary screen, population patch clamp on CHO cells stably expressing hERG; higher = less effect of the substance).
Chain of human ether-à-go-go-related gene (hERG) potassium channel (Q12809 whole entry, looked up): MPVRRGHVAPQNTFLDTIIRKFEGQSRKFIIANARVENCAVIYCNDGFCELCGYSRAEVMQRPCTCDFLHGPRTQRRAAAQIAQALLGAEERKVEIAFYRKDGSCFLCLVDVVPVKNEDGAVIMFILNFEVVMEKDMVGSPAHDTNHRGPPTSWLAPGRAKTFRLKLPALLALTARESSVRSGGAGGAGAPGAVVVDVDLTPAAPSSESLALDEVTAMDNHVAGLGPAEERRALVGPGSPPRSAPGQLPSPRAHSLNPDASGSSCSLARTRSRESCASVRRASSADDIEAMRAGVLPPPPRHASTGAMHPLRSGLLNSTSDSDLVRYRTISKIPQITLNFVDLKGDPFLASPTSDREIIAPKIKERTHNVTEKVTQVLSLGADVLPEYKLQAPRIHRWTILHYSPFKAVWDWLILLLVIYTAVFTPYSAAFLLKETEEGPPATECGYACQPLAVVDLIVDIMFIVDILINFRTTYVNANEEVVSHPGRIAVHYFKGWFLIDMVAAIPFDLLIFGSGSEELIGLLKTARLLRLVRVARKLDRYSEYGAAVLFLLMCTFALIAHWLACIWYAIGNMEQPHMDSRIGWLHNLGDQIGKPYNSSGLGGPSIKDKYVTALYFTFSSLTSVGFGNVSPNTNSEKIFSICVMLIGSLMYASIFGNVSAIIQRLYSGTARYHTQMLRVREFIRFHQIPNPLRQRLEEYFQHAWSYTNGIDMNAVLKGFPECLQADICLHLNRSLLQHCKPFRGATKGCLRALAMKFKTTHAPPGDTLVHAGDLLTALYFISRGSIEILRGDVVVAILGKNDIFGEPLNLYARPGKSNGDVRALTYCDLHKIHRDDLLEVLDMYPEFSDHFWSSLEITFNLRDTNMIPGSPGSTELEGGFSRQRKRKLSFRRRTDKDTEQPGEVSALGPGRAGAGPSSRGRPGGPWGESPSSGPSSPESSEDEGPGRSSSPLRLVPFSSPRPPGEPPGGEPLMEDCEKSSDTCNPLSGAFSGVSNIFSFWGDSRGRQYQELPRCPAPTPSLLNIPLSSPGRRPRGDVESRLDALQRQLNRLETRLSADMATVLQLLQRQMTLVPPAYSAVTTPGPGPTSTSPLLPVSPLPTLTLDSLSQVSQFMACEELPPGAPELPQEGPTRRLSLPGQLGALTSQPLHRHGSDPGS

Row | SMILES | hERG current change (%, negative = inhibition) at 1uM
1 | CN1CCN(c2ccc([N+](=O)[O-])cc2C(=O)c2ccccc2)CC1 | -17.5%
2 | O=C(C[n+]1ccc(C(=O)N/N=C/c2ccc(Br)cc2)cc1)c1ccccc1.[Br-] | -32.5%
3 | CC(=O)Nc1ccc(NC(=O)C2CCN(C(=O)c3ccc([N+](=O)[O-])cc3)CC2)cc1 | 22.3%
4 | COc1ccc(-c2nnn(Cc3nc(N)nc(N4CCOCC4)n3)n2)cc1OC | 3.65%
5 | Cn1c(-c2ccc(Br)cc2)cnc1NCc1ccc(C#N)cc1.O=C(O)C(=O)O | -77.2%
6 | COc1ccc(NC(=O)CSc2n[nH]c(-c3ccccn3)n2)cc1 | 13%
7 | C/C(=N\NC(=O)c1cc(C)[nH]n1)c1ccc(-c2ccccc2)cc1 | 13.7%
8 | Cc1ccc(CNS(=O)(=O)/C=C/c2ccc3c(c2)OCO3)cc1 | -0.964%
9 | CCOC(=O)c1c(NC(=O)Nc2ccc(C)cc2)sc2c1CCN(C)C2 | 9.62%
10 | CCOC(=O)CSc1nnc(Cn2c(=O)sc3ccccc32)n1C | -3.18%
11 | CCOc1ccc(NC(=O)C(=O)NCCN2CCN(C(=O)c3ccc(C)cc3)CC2)cc1 | -65.5%
12 | CCOc1ccc(S(=O)(=O)NCCCN2CCOCC2)cc1 | 9.88%
13 | Cc1cccc(C)c1NC(=O)CN1CCN(CC(=O)c2cc(C)n(C3CC3)c2C)CC1 | -0.73%
14 | O=C(Nc1ccnn1C1CCN(CC2CC=CCC2)CC1)c1ccccc1Cl (stereo not shown) | -37.8%
15 | O=C(NCCCc1ccccc1)C1CCC(=O)N(CCc2ccc(Cl)cc2)C1 (stereo not shown) | -62.2%
16 | O=C(CSc1ccc2nnc(-c3ccncc3)n2n1)NCc1ccco1 | -7.28%
17 | COc1ccc(N2CCN(CCOc3ccc4c(C)cc(=O)oc4c3)CC2)cc1 | -37.8%
18 | CC(=O)c1cccc(OCC(O)CN2CCN(S(=O)(=O)c3c(F)cccc3F)CC2)c1.O=C(O)C(=O)O (stereo not shown) | 1.4%
19 | CCN1CCN(c2nc(-c3ccncc3)nc3ccccc23)CC1 | -75.6%
20 | COc1ccc(CCn2c(=N)c(C(=O)NCC3CCCO3)cc3c(=O)n4cccc(C)c4nc32)cc1OC (stereo not shown) | -87.1%
21 | N#Cc1nc(COc2ccc(F)cc2)oc1N1CCN(Cc2ccccc2)CC1 | -51%
22 | O=C(CCOc1ccccc1)Nc1ccnn1C1CCN(Cc2ccccc2)CC1 | 2%

Row | SMILES | hERG current change (%, negative = inhibition) at 1uM
23 | O=C(CN1CCN(C(=O)c2ccco2)CC1)Nc1ccc(Br)cc1 | 10.5%
24 | Fc1ccc(NC(=S)NCCN2CCOCC2)c(F)c1F | 12.2%
25 | CCCCn1c2c(c(=N)c3c1CCC3)CCC2.I | 5.32%
26 | COc1ccc2c(c1)Sc1ccccc1N2CCN(C)C.O=C(O)C(=O)O | 2.44%
27 | O=C(COC(=O)C1(c2ccc(F)cc2)CCCC1)Nc1ncc(C(F)(F)F)cc1Cl | 2.97%
28 | COc1ccc(CNC(=O)COC(=O)CN2C(=O)C(C)Oc3ccc(C)cc32)cc1 (stereo not shown) | 9.75%
29 | CCN(CC(=O)NCc1cccs1)C(=O)COc1cccc(C(F)(F)F)c1 | -7.5%
30 | O=C(O)Cn1c(=O)c2c3c(sc2n(Cc2ccc(Cl)cc2Cl)c1=O)CCCC3 | 6.14%
31 | CN(C)C1(CNC(=O)Nc2ccc(Cl)c(Cl)c2)CCCCC1 | 3.77%
32 | OCC1(CCOc2ccccc2)CCN(Cc2cccn2-c2ncccn2)CC1 | -82.4%
33 | N[C@@H]1CONC1=O | 18.7%
34 | COc1cc(NC(=O)C/C(C)=N/NC(=O)C2CCCCC2)c(OC)cc1Cl | 14.8%
35 | CCN(CC)CCNC(=O)c1sc2nc(-c3ccccc3)cn2c1C | -31.8%
36 | Brc1ccc(-[n+]2c(-c3ccccc3)cc(-c3ccccc3)cc2-c2ccccc2)cc1.[O-][Cl+3]([O-])([O-])[O-] | -18.7%
37 | CC(=O)c1ccc(Nc2cc(C)nc3ccc(C)cc23)cc1 | -53.2%
38 | C=CCSc1nnc(Cn2c(=O)sc3ccccc32)n1C | -6.54%
39 | Cc1cc(NC(=O)c2ccc(F)cc2)n(-c2ccccc2)n1 | -75.3%
40 | Cc1ccc(C(=O)N/C(=C\c2ccc(-c3cccc([N+](=O)[O-])c3)o2)C(=O)NCCCN(C)C)cc1 | -27.5%
41 | C/C(=N/NC(=O)CN1CCN(S(=O)(=O)c2ccc(Br)cc2)CC1)c1ccncc1 | -44.3%
42 | C=CCc1ccc(OCC(O)CN2CCN(Cc3ccccc3)CC2)c(OC)c1.Cl (stereo not shown) | -10.6%
43 | N#Cc1ccc(/C=C/C(=O)c2ccco2)cc1 | 5.85%
44 | Cc1cccc2nc(-c3ccco3)c(Nc3ccc4c(c3)OCO4)n12 | 5.48%

Row | SMILES | hERG current change (%, negative = inhibition) at 1uM
45 | CS(=O)(=O)Nc1ccc(C(=O)N2CCN(c3ccccc3)CC2)cc1 | -31.4%
46 | O=C(CN1CCN(Cc2ccc3c(c2)OCO3)CC1)Nc1ccc2c(c1)OCO2 | -64.3%
47 | O=C(CN1CCN(S(=O)(=O)c2ccc(Br)cc2)CC1)N/N=C/c1ccncc1 | -51.8%
48 | C/C(=N/NC(=O)c1ccc2c(c1)OCO2)c1cccc(NC(=O)C(C)(C)C)c1 | 9.89%
49 | Cc1nc(SCC(=O)NC2CCCC2)[nH]c(=O)c1C | 6.4%
50 | Cc1nn(CC(=O)Nc2cccnc2)c(=O)c2ccccc12 | -9.14%
51 | CCOC(=O)c1nnn(-c2nonc2N)c1-c1ccc(F)cc1 | 13.5%
52 | Cc1cc2c(=O)n(Cc3ccco3)c(SCC(=O)NCc3ccco3)nc2s1 | -0.915%
53 | CN1CCCN(C(=O)c2ccc(Br)s2)CC1 | 1.6%
54 | CCOCCCN(C)C1CCN(C(=O)c2oc3ccccc3c2NC(=O)c2cccc([N+](=O)[O-])c2)CC1 | -86%
55 | O=C(CNC(=O)c1ccc(Oc2ccccc2)cc1)OC1CCCCC1=O (stereo not shown) | -58.8%
56 | CCOC(=O)c1cnc(N2CCN(C(=O)OCC)CC2)[nH]c1=O | 13.9%
57 | Cc1cccn2c(=O)c3cc(C(=O)NCc4ccco4)c(=N)n(C4CCCCC4)c3nc12 | -84.8%
58 | CCCN1CCN(C(=O)c2ccc(-c3ccc([N+](=O)[O-])cc3)o2)CC1 | -70.1%
59 | CC1(C)Cc2c(cnn2-c2ccccc2)C(NC(=O)c2ccc[n+]([O-])c2)C1 (stereo not shown) | 8.68%
60 | CCOC(=O)C1(CCCc2ccccc2)CCN(CCCn2cccn2)CC1 | -84.6%
61 | S=C(NN=C1C2CC3CC(C2)CC1C3)Nc1ccccc1 | 11.9%
62 | O=C(Nc1ccc2c(c1)OCCO2)C1CCN(C(=O)c2ccc(F)cc2)CC1 | 5.7%
63 | CSc1nn(-c2ccc(C(=O)OC(C(=O)NC(N)=O)C(C)C)cc2)c(=S)s1 (stereo not shown) | 9.82%
64 | C=C(C)CNC(=O)CCc1nnc(C2(c3ccc(Cl)cc3)CCC2)o1 | 12.3%
65 | CN(CC(=O)NCc1ccc(F)cc1)Cc1ccc(Br)cc1 | 2.94%
66 | CCCn1c2ccccc2c2cnn(CC(=O)NCCOC)c(=O)c21 | 6.19%

Row | SMILES | hERG current change (%, negative = inhibition) at 1uM
67 | Nc1ccccc1SCC1CSc2nc3ccccc3c(=O)n21 (stereo not shown) | -7.26%
68 | CC(C)CCN1CCN(Cc2cccn2-c2cccnc2)CC1CCO (stereo not shown) | -9.84%
69 | CCN(CCCNC(=O)Cn1ncc2c([nH]c3ccccc32)c1=O)Cc1ccccc1 | -2.84%
70 | CCN1CCCC1Cn1cnc2c([nH]c3cccc(Cl)c32)c1=O (stereo not shown) | -38.7%
71 | Cc1nc2sc(C(c3cccs3)N3CCN(c4ccccc4)CC3)c(O)n2n1 (stereo not shown) | 5.92%
72 | O=C(CSc1nc2c(sc3ccccc32)c(=O)n1CCCN1CCCC1)NCc1ccco1 | -70.1%
73 | O=C(/C=C/c1ccccc1)N1CCN(C(=O)c2ccco2)CC1 | -13.1%
74 | COc1ccc(CN2CCC(N(CCc3ccccc3)Cc3ccccc3)CC2)c(OC)c1.O=C(O)C(=O)O | -79.8%
75 | Cc1csc(SC(C)C(=O)NC2CCCCC2C)n1 (stereo not shown) | 7.18%
76 | CC(C)CCN(C(=S)Nc1cccc(C(F)(F)F)c1)C(C)c1ccccn1 (stereo not shown) | 10.7%
77 | COc1ccc(N2CCc3c(C)nc4c(OC)cc(OC)cc4c32)cc1 | -52.7%
78 | Cc1ccc(COc2coc(CN3CCN(C(=O)c4ccco4)CC3)cc2=O)cc1 | -16.4%
79 | Br.COc1ccc(C2=CSC3=NCCN23)cc1OC | 7.66%
80 | Fc1ccc(N/N=C/c2ccc(N3CCOCC3)cc2)c(F)c1 | 9.29%
81 | O=C(NCCCn1ccnc1)/C(=C\c1cccs1)NC(=O)c1ccccc1 | -19.1%
82 | COc1ccccc1Nc1nc(N)nc(CN2CCOCC2)n1 | 14.7%
83 | Cc1c(NC(=O)c2ccc(Cl)s2)c(=O)n(-c2ccccc2)n1C | 8.57%
84 | Nc1nc(CN2CCN(c3ccccc3F)CC2)nc(Nc2ccc3c(c2)OCCO3)n1 | -38%
85 | Cc1ccccc1C(=O)Nc1ccnn1C1CCN(Cc2ccncc2)CC1 | -3.47%
86 | CCOc1ccccc1CN1CCN(C/C=C/c2ccc(OC)cc2)CC1CCO (stereo not shown) | -13.6%
87 | Cc1csc(Sc2ccc(S(=O)(=O)N3CCCC3)cn2)n1 | -2.28%
88 | CCNC(=O)c1ccc(CSc2nc3ccccc3s2)cc1 | 11.4%
